Assay results reported in PubChem BioAssay (NCI).
This is part of a sample that, as a whole, favours compounds with a hit. Of some 79,000 tested, about 15% had one in any assay. Active and inactive are the calls of the source. Cut-off read from the data, not from the text of the source: active = growth inhibition above about 70%; inactive = the rest. Residues, ends and D or L forms follow the SMILES beside them. *: point of attachment. Fmoc = O=C(OCC1c2ccccc2-c2ccccc21)*; Boc = CC(C)(C)OC(=O)*

Assay: NCI Yeast Anticancer Drug Screen. Data for the mec2-1 strain (AID 157)
Settings: S. cerevisiae mec2-1 strain, hits give high values
Method: Growth inhibition of yeast strains with defined genetic alterations is measured as a screen for potential anti-cancer activity. Selected strains with alterations in DNA damage repair or cell cycle control were exposed to compounds and growth inhibition was measured relative to vehicle treated controls. The strain used in this assay is mec2-1

[1] = at 5.0 µM (retest, dose inferred, filed as 0.5)
[2] = at 50.0 µM (retest, dose inferred, filed as 5.0)

Measured: growth inhibition

CCOP(=O)(OCC)/C(C#N)=C\c1cccc2ccccc12
inactive: at 1.2 µM 4% | at 3.7 µM 16% | [1] -19% | at 11.0 µM 15%
active: at 33.0 µM 85% | [2] 93% | at 50.0 µM 88.2% | at 100.0 µM 98%

O=C(CCCN1CCC(Nc2ccc(F)cc2)(c2nnnn2C2CCCCC2)CC1)c1ccc(F)cc1
active: at 100.0 µM 99%
inactive: at 1.2 µM -7% | at 3.7 µM -8% | [1] 3% | at 11.0 µM -17% | at 33.0 µM -5% | [2] 12% | at 50.0 µM 27.1%

CCCCCCCCCCCCCCCCCCNc1nc(=O)n(C2CC(OP(=O)(O)OCC3OC(n4cc(F)c(=O)[nH]c4=O)CC3O)C(CO)O2)cc1F (stereo not given)
active: [2] 91% | at 50.0 µM 89.4%
inactive: at 1.2 µM 9% | at 3.7 µM 15% | [1] 24% | at 11.0 µM 3% | at 33.0 µM -1% | at 100.0 µM 61%

CCOP(=O)(OCC)/C(C#N)=C/c1ccc(-c2ccc(F)cc2F)o1
active: [2] 99% | at 50.0 µM 70.8%
inactive: at 1.2 µM 2% | at 3.7 µM -4% | [1] 19% | at 11.0 µM -4% | at 33.0 µM -6% | at 100.0 µM -1%

CC(C)(C)OC(=O)NCCCCC(NC(=O)C(Cc1c[nH]c2ccccc12)NC(=O)OCC1c2ccccc2-c2ccccc21)C(=O)O (stereo not given) (Fmoc-Trp-Lys(Boc)-OH; configuration not given here)
inactive: at 1.2 µM -1% | at 3.7 µM -4% | [1] 1% | at 11.0 µM -4% | at 33.0 µM 9% | [2] 36% | at 50.0 µM 42.6% | at 100.0 µM 52%
